Compound activity (PubChem)
Hits are enriched below; roughly 1.3% of the tested compounds scored in any of these assays.
LRH-1 inv ag – suppresses constitutive activity of human LRH-1; O00482; 360,000 tested, 0.13% active; HEK293T StAR-luciferase reporter, LRH-1 transfected, 24 h; inhibition, % at 3.6 µM;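 active = inhibition above the mean inhibition of all tested compounds plus 3 SD, cut at about 73% in these data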;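 also: 0% = DMSO wells and 100% = reporter-only cells lacking LRH-1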
NR2F2 inh – inhibitors of human COUP-TFII (NR2F2); P24468; HEK293T NGFI-A luciferase reporter, luminescence; inhibition, % at 8.6 µM; 370,000 tested, 0.7% active; AID 686940;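 active = inhibition above a per-plate cutoff, mean inhibition of test wells between control levels plus 3 SD, cut at about 38% in these data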;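 also: cells cotransfected with COUP-TFII expression vector driving the NGFI-A reporter; 0% = median of COUP-TF2 test wells and 100% = reporter-only cells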
SRC2 inh – inhibits human steroid receptor coactivator 2. HEK293 GAL4-SRC2 luciferase reporter, luminescence. 370,000 tested, 0.17% active. inhibition, % at 9 µM;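 active = inhibition above the mean inhibition of all tested compounds plus 3 SD, set per campaign, cut at about 52% in these data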;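 also: 0% = DMSO treated cells and 100% = cells given Gossypol at 36 µM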
Gli-Sufu antag – Gli-Sufu pathway antagonism. 340,000 tested, 0.74% active. AID 588413. Sufu-KO-LIGHT fibroblasts, Gli luciferase reporter luminescence. inhibition, % at 5 µM;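 active = inhibition above about 55%, limit read from the data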;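 also: 0% = DMSO-treated cells and 100% = wells with medium but no cells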
NCOA1 inh – inhibitors of human steroid receptor coactivator 1 (SRC1). Q15788. HEK293 GAL4-SRC1 luciferase reporter, luminescence. inhibition, % at 3.6 µM. 360,000 tested, 0.12% active. AID 588354;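 active = inhibition above the campaign mean plus 3 SD, with each screening campaign given its own cutoff, cut at about 60% in these data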;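 also: 0% = DMSO treated cells and 100% = gossypol at 36 µM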
NCOA3 inh – inhibitors of human steroid receptor coactivator 3 (SRC3); 360,000 tested, 0.17% active; AID 588352; HEK293 GAL4-SRC3 luciferase reporter, luminescence; inhibition, % at 3.6 µM;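 active = inhibition above a per-campaign cutoff, the mean of all compounds plus 3 SD, cut at about 60% in these data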;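 also: 0% = DMSO-treated cells and 100% = gossypol-treated cells at 36 µM; higher means less SRC3-driven luciferase light from the GAL4 reporter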
Target sequence (Q9Y6Q9 whole entry, looked up, the tested form may be a part): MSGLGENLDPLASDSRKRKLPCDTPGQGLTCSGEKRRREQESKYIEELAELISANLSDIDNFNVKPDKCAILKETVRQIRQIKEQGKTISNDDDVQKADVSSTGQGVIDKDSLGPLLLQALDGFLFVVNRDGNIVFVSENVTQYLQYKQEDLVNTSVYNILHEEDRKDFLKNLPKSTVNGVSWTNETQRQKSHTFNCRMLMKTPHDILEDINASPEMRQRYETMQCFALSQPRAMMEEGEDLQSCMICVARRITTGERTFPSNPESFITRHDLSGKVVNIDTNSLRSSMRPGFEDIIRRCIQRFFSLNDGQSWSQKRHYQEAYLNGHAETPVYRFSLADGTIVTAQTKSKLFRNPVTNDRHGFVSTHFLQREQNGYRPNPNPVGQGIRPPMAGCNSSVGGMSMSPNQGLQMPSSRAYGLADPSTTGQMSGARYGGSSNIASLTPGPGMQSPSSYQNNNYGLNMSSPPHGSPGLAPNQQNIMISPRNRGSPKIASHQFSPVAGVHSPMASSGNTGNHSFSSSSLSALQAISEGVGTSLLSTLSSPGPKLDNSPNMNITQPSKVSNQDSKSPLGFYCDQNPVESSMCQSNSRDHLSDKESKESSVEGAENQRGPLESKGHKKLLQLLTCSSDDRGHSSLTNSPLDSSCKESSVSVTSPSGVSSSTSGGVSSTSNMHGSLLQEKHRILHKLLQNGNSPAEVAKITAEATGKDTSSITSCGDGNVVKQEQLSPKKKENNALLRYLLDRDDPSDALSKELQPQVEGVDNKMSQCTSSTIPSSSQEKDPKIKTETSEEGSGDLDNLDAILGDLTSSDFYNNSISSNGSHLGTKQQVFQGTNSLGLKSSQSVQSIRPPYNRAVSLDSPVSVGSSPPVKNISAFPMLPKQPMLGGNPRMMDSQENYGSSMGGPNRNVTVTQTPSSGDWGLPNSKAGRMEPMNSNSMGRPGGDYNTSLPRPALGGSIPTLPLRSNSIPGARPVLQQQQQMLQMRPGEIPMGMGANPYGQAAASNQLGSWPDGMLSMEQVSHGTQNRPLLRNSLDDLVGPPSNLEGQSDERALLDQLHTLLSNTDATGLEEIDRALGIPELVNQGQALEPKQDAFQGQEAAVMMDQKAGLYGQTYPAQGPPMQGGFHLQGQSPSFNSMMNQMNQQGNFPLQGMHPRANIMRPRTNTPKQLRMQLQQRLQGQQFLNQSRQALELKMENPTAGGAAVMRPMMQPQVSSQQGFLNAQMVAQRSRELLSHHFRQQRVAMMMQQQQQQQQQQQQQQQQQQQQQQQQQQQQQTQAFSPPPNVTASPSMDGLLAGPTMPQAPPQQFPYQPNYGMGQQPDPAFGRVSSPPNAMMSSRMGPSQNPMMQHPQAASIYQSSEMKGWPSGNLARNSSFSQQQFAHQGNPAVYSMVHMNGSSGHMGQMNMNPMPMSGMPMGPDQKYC
Gli antag conf – Gli-SUFU antagonism confirmation, single concentration; shares compounds with Gli-Sufu antag; Sufu-KO-LIGHT cells, Gli luciferase reporter, luminescence; inhibition, % at 5 µM; 2,500 tested, 40% active; AID 602428;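 active = mean inhibition at 5 µM reaching about 45%, limit read from the data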;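 also: plate controls were DMSO-treated cells for no effect and wells lacking cells for full effect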
SufuKO cytotox – cytotoxic in Gli-SUFU antagonist counter-screen; 2,500 tested, 32% active; cytotoxicity, % at 5 µM; shares compounds with Gli-Sufu antag; Sufu-KO-LIGHT cells cytotoxicity, ATP luminescence;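 active = mean cytotoxicity at 5 µM above about 25%, limit read from the data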;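 also: cells exposed to compound overnight for roughly 16 to 18 hours; plate controls were DMSO wells with cells for no effect and medium without cells for full effect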
Wnt3a cs – Wnt3a reporter inhibition counter-screen; AID 651995; 2,500 tested, 20% active; inhibition, % at 6.25 µM; shares compounds with Gli-Sufu antag; Wnt-LIGHT cells, Wnt3a-driven luciferase reporter, luminescence;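 active = mean inhibition above about 25%, limit read from the data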
An asterisk follows results filed as active; x = no result given.

SMILES	LRH-1 inv ag	NR2F2 inh	SRC2 inh	Gli-Sufu antag	NCOA1 inh	NCOA3 inh	Gli antag conf	SufuKO cytotox	Wnt3a cs
COC(=O)c1cc(C(=O)c2ccc(Cl)cc2)n2c(=O)/c(=C\N(C)C)sc12	7	-20	6	57*	-23	-2	31	4	-84
O=C(Nc1ccc2oc(-c3ccncc3)nc2c1)c1ccccc1	10	6	-2	85*	-25	-4	21	1	-25
O=c1c2ccccc2sc2c(CO)ccc(NCCN3CCCCC3)c12	12	-3	-11	53	11	24	41	20	-155
O=C(COc1ccccc1)N1CCN(c2nnc(-c3ccccc3)c3ccccc23)CC1	-8	19	8	96*	-7	3	32	3	1
COc1ccc(OC)c(CC(=O)Nc2ccc3c(c2)CCC3)c1	14	8	15	-10	-5	6	x	x	x
O=[N+]([O-])c1ccc(/C=[N+](\[O-])[C@@H]2CCCC[C@@H]2/[N+]([O-])=C/c2ccc([N+](=O)[O-])o2)o1	8	13	-51	76*	-61	-41	67*	-2	21
COC1C(CO)OC(n2c3c(Cl)cccc3c3c4c(c5c6cccc(Cl)c6[nH]c5c32)C(=O)NC4=O)C(O)C1O (stereo unspecified)	29	3	-23	62*	70*	64*	37	26*	30*
COc1ccc(CNCC(O)(c2ccc(F)cc2)c2ccc(F)cc2)cc1OC	11	26	14	65*	18	26	23	36*	-41
CCCCCCCN1C2=NCCCN2c2ccccc21	22	-1	19	59*	12	34	41	4	16
C=CCNc1nc(-c2sc(NC(C)=O)nc2C)cs1	13	-36	-21	-63	-53	-28	x	x	x
CCCCN(C)C(=O)CN1C(=O)C2CCCCN2C(=O)c2ccccc21 (stereo unspecified)	x	6	-20	x	x	x	x	x	x
COc1ccc(Cl)cc1NC(=O)CCc1nnc2ccc(N3CCN(C)CC3)nn12	20	-3	-9	60*	8	2	36	13	-7
Cn1c(=O)cc(OCCCC(=O)Nc2cc(Br)ccn2)c2ccccc21	x	34	x	x	x	x	x	x	x
CCN(CCc1ccccc1)c1ccc2c(c1)C1CC2CCN1C(=O)OCc1ccccc1 (stereo unspecified)	-3	-6	-14	1	-4	-38	x	x	x
COc1ccccc1C(=O)NC(=S)Nc1ccc(N2CCN(C(=O)c3ccco3)CC2)cc1	-2	23	5	33	6	-2	x	x	x
Cc1nn(Cc2noc(C(=O)NC3CCC(C)CC3)n2)c(C)c1Br (stereo unspecified)	2	-2	6	51	-10	9	80*	29*	1
CC(C)(C)c1ccc(-c2nnc(SCC(=O)Nc3ccc(S(=O)(=O)Nc4nccs4)cc3)n2Cc2ccco2)cc1	x	2	-6	x	x	x	x	x	x
Cc1cc(N)ccc1NC(=O)c1ccccc1	0	5	15	-1	-14	12	x	x	x
O=C(NCCc1ccccc1)OCc1cn(Cc2ccc(F)c(F)c2)nn1	x	-17	-14	x	x	x	x	x	x
Cc1c(NS(=O)(=O)c2ccc(NC(=O)CCC(=O)O)cc2)c(=O)n(-c2ccccc2)n1C	10	1	12	63*	-17	17	5	14	-33
COc1ccc(CNCCc2ccc(Cl)cc2)cc1OCc1ccccc1	12	x	x	53	-22	5	29	6	5
COc1ccc2nc3sc(C(=O)N4CCN(C)CC4)cc3cc2c1	-2	-7	-19	94*	-9	-6	9	23	1
COc1ccc(-c2cccc(-c3cc(=O)oc4cc(OC)cc(OC)c34)c2)cc1	30	-14	19	40	-32	-2	x	x	x
CC(C)N(Cc1ccccc1)S(=O)(=O)c1ccc(F)cc1	-14	2	22	59*	7	9	49*	34*	33*
COc1ccc(S(=O)(=O)N2CCSC2)cc1C	22	10	1	-6	-8	20	x	x	x
SMILES	LRH-1 inv ag	NR2F2 inh	SRC2 inh	Gli-Sufu antag	NCOA1 inh	NCOA3 inh	Gli antag conf	SufuKO cytotox	Wnt3a cs
Cc1cccc(-c2cc(NC=O)c3ncc(-c4cccc(C(=O)N(C)C)c4)n3c2)c1	-10	5	10	x	-1	0	x	x	x
CCNc1nc(CSc2ccccc2)nc2sc(C)c(C)c12	-21	-1	-39	69*	0	-19	26	24	-27
CN1CCc2c(sc3c2c(=O)n(-c2ccccc2)c2nnc(SCc4ccc(Cl)cc4)n32)C1	1	14	-10	51	-27	-1	25	15	-24
COc1cccc(-c2nnc(SCC(=O)OC(C)C)n2-c2ccc(Cl)cc2)c1	x	8	5	x	x	x	x	x	x
CCOC(=O)N1CCN(C(=O)C[C@H]2C[C@@]3(C(=O)OC)C(=C[C@H](C4CCCC4)O[C@@H]3C)N(CCc3ccc(OC)c(OC)c3)C2=O)CC1	x	-4	-11	x	x	x	x	x	x
COc1ccc(CCNC(=O)c2ccccc2NC(=O)C2=C(C)OCCS2)c(OC)c1	4	5	15	5	6	13	x	x	x
CSCCC(Nc1ncnc2ccc(Br)cc12)C(=O)O (stereo unspecified)	17	19	13	-5	2	0	x	x	x
COc1ccc(OC(=O)C(C)N2C(=O)c3ccccc3C2=O)cc1 (stereo unspecified)	-6	21	8	4	13	-5	x	x	x
O=C(C1CC1)N1CCC(C(O)(c2ccccc2)c2ccccc2)CC1	14	-3	-25	19	-5	13	x	x	x
CC[C@]12c3[nH]c4cc(CCC(=O)N(C)C)ccc4c3CCN1C(=O)[C@@H](CC(=O)NC/C=C(\C)CCC=C(C)C)C[C@@H]2C(=O)N1CCN(C(=O)c2ccco2)CC1	5	x	x	79*	-7	0	77*	30*	31*
O=[N+]([O-])c1cc(S(=O)(=O)NCc2ccco2)ccc1NN=Cc1ccccn1	x	-9	3	x	x	x	x	x	x
CCc1ccc(CCNC(=O)OC2CCC23CCC(c2ccccc2)CC3)cc1 (stereo unspecified)	x	-5	-4	x	x	x	x	x	x
CCc1nnc(N/N=C/c2cc(Br)c(O)cc2O)n1N	25	-6	-4	5	-19	3	x	x	x
COc1ccc(NC(=O)c2oc3ccccc3c2NC(=O)c2ccco2)c(OC)c1	-13	23	-10	54	1	7	33	43*	1
Cc1csc(N2CCCC2c2nc3cc(Cl)c(N4CCCCC4)cc3n2CCOCCO)n1 (stereo unspecified)	10	8	-6	9	-5	-8	x	x	x
CCC(=O)NC1CCN(C(=S)NC)CC1	-12	4	-9	57*	-18	10	6	5	-22
CN(CC(=O)Nc1ccc(Cl)cc1)CC(=O)Nc1cccc(Br)c1	-1	5	-3	55*	13	5	15	6	-51
COCCNC(=O)C12CC3CC(CC(Cl)(C3)C1)C2	14	-22	5	52	13	14	31	0	6
